# Test results taken from the supplement of paper PMC8975748.
# Counter-ions that a name gives are not always drawn. ± gives the standard deviation of the averaged measurements.
# What was measured:
# [1] = tested on: Saccharomyces cerevisiae BY4741 SeMeCo community; assay: mean cell size (pixel area) (pixels); higher = larger cells; conditions: 10 µM; 24 h; SM minimal medium
# Method in brief: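 Drug was acoustically predosed into 384-well plates to a final 10 µM in SM medium, and each well received 70 µl of Saccharomyces cerevisiae BY4741 diluted to OD600 = 0.3 from an overnight preculture at OD600 = 1.0. This four-plasmid fluorescent community carries one fluorescent marker per plasmid, and each plasmid complements one auxotrophy. After 24 h, the cells were fixed with paraformaldehyde and imaged by automated confocal microscopy, and Harmony analysis yielded mean cell pixel area per well. Each value is averaged over 3 replicates. Same SeMeCo high-content imaging drug screen: Selleck FDA-approved drugs at 10 µM, 24 h in SM medium, 384-well plates, 3 replicates.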
# [2] = tested on: Saccharomyces cerevisiae BY4741 SeMeCo community; assay: z-score of prototroph abundance vs DMSO median; higher = larger share of this subpopulation than in DMSO controls; conditions: 10 µM; 24 h; SM minimal medium; subpopulation (auxotrophy): Prototroph
# Method in brief: (§1)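 Scoring was based on each subpopulation's abundance, expressed as a z-score against the vehicle-well median. A Saccharomyces cerevisiae BY4741 community with four plasmids, each restoring one auxotrophy and encoding a distinct fluorescent protein, was pre-grown overnight to OD600 1.0, diluted to 0.3, and added at 70 µl to 384-well plates acoustically predosed with library drugs (10 µM final). It then grew 24 h in minimal SM medium before paraformaldehyde fixation and automated confocal microscopy, with single-auxotroph fluorescent strains setting thresholds and autofluorescence correction.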
# [3] = tested on: Saccharomyces cerevisiae BY4741 SeMeCo community; assay: z-score of subpopulation abundance vs DMSO median, subpopulation auxotrophic for M; higher = larger share of this subpopulation than in DMSO controls; conditions: 10 µM; 24 h; SM minimal medium; subpopulation (auxotrophy): M
# Method in brief: as §1
# [4] = tested on: Saccharomyces cerevisiae BY4741 SeMeCo community; assay: z-score of subpopulation abundance vs DMSO median, subpopulation auxotrophic for L; higher = larger share of this subpopulation than in DMSO controls; conditions: 10 µM; 24 h; SM minimal medium; subpopulation (auxotrophy): L
# Method in brief: as §1
# [5] = tested on: Saccharomyces cerevisiae BY4741 SeMeCo community; assay: z-score of subpopulation abundance vs DMSO median, subpopulation auxotrophic for U; higher = larger share of this subpopulation than in DMSO controls; conditions: 10 µM; 24 h; SM minimal medium; subpopulation (auxotrophy): U
# Method in brief: as §1
# [6] = tested on: Saccharomyces cerevisiae BY4741 SeMeCo community; assay: z-score of subpopulation abundance vs DMSO median, subpopulation auxotrophic for H; higher = larger share of this subpopulation than in DMSO controls; conditions: 10 µM; 24 h; SM minimal medium; subpopulation (auxotrophy): H
# Method in brief: as §1
# [7] = tested on: Saccharomyces cerevisiae BY4741 SeMeCo community; assay: z-score of subpopulation abundance vs DMSO median, subpopulation auxotrophic for LU; higher = larger share of this subpopulation than in DMSO controls; conditions: 10 µM; 24 h; SM minimal medium; subpopulation (auxotrophy): LU
# Method in brief: as §1
# [8] = tested on: Saccharomyces cerevisiae BY4741 SeMeCo community; assay: z-score of subpopulation abundance vs DMSO median, subpopulation auxotrophic for LM; higher = larger share of this subpopulation than in DMSO controls; conditions: 10 µM; 24 h; SM minimal medium; subpopulation (auxotrophy): LM
# Method in brief: as §1
# [9] = tested on: Saccharomyces cerevisiae BY4741 SeMeCo community; assay: z-score of subpopulation abundance vs DMSO median, subpopulation auxotrophic for HM; higher = larger share of this subpopulation than in DMSO controls; conditions: 10 µM; 24 h; SM minimal medium; subpopulation (auxotrophy): HM
# Method in brief: as §1
# [10] = tested on: Saccharomyces cerevisiae BY4741 SeMeCo community; assay: z-score of subpopulation abundance vs DMSO median, subpopulation auxotrophic for HU; higher = larger share of this subpopulation than in DMSO controls; conditions: 10 µM; 24 h; SM minimal medium; subpopulation (auxotrophy): HU
# Method in brief: as §1
# [11] = tested on: Saccharomyces cerevisiae BY4741 SeMeCo community; assay: z-score of subpopulation abundance vs DMSO median, subpopulation auxotrophic for UM; higher = larger share of this subpopulation than in DMSO controls; conditions: 10 µM; 24 h; SM minimal medium; subpopulation (auxotrophy): UM
# Method in brief: as §1
# [12] = tested on: Saccharomyces cerevisiae BY4741 SeMeCo community; assay: z-score of subpopulation abundance vs DMSO median, subpopulation auxotrophic for HL; higher = larger share of this subpopulation than in DMSO controls; conditions: 10 µM; 24 h; SM minimal medium; subpopulation (auxotrophy): HL
# Method in brief: as §1
# [13] = tested on: Saccharomyces cerevisiae BY4741 SeMeCo community; assay: z-score of subpopulation abundance vs DMSO median, subpopulation auxotrophic for HLU; higher = larger share of this subpopulation than in DMSO controls; conditions: 10 µM; 24 h; SM minimal medium; subpopulation (auxotrophy): HLU
# Method in brief: as §1
# [14] = tested on: Saccharomyces cerevisiae BY4741 SeMeCo community; assay: z-score of subpopulation abundance vs DMSO median, subpopulation auxotrophic for HLM; higher = larger share of this subpopulation than in DMSO controls; conditions: 10 µM; 24 h; SM minimal medium; subpopulation (auxotrophy): HLM
# Method in brief: as §1
# [15] = tested on: Saccharomyces cerevisiae BY4741 SeMeCo community; assay: z-score of subpopulation abundance vs DMSO median, subpopulation auxotrophic for HUM; higher = larger share of this subpopulation than in DMSO controls; conditions: 10 µM; 24 h; SM minimal medium; subpopulation (auxotrophy): HUM
# Method in brief: as §1
# [16] = tested on: Saccharomyces cerevisiae BY4741 SeMeCo community; assay: z-score of subpopulation abundance vs DMSO median, subpopulation auxotrophic for LUM; higher = larger share of this subpopulation than in DMSO controls; conditions: 10 µM; 24 h; SM minimal medium; subpopulation (auxotrophy): LUM
# Method in brief: as §1
# [17] = tested on: Saccharomyces cerevisiae BY4741 SeMeCo community; assay: z-score of subpopulation abundance vs DMSO median, subpopulation auxotrophic for HLUM; higher = larger share of this subpopulation than in DMSO controls; conditions: 10 µM; 24 h; SM minimal medium; subpopulation (auxotrophy): HLUM
# Method in brief: as §1
SMILES,mean cell size [1],z-score of prototroph abundance [2],z-score of subpopulation abundance [3],z-score of subpopulation abundance [4],z-score of subpopulation abundance [5],z-score of subpopulation abundance [6],z-score of subpopulation abundance [7],z-score of subpopulation abundance [8],z-score of subpopulation abundance [9],z-score of subpopulation abundance [10],z-score of subpopulation abundance [11],z-score of subpopulation abundance [12],z-score of subpopulation abundance [13],z-score of subpopulation abundance [14],z-score of subpopulation abundance [15],z-score of subpopulation abundance [16],z-score of subpopulation abundance [17]
Cc1nnc(SCC2=C(C(=O)O)N3C(=O)[C@@H](NC(=O)Cn4cc(Cl)c(=O)c(Cl)c4)[C@H]3SC2)s1 [Cefazedone],12.5 ± 0.39,0.73,0.65,-0.83,-0.01,-0.61,-0.24,-0.95,0.02,-0.74,-0.27,-1.2,-1.4,-0.49,0.05,-1.02,-0.54
CCOC(=O)C1=C[C@@H](OC(CC)CC)[C@H](NC(C)=O)[C@@H](N)C1 [Oseltamivir Phosphate],12.42 ± 0.039,1.28,-0.5,0.45,-1.55,0.58,-0.72,0.27,-0.4,-0.98,-1.29,–,-0.07,0.29,-1.09,–,0.24
Nc1ccc(S(N)(=O)=O)cc1 [Sulfanilamide],12.4 ± 0.23,0.43,-0.87,-1.4,0.22,-0.45,-0.14,-1.02,-0.8,-1.15,0.11,-1.05,-1.52,-0.21,0.6,–,-0.65
CC(C[N+](C)(C)C)OC(N)=O (configuration not stated) [Bethanechol chloride],12.5 ± 0.12,–,-0.79,0.42,0.7,0.23,0.8,-0.56,0.07,0.89,–,-0.24,1.45,0.1,-0.33,-0.42,-0.3
CC(C(O)c1ccc(O)cc1)N1CCC(Cc2ccccc2)CC1 (configuration not stated) [Ifenprodil Tartrate],12.5 ± 0.24,0.98,-0.68,-0.15,–,-0.73,-0.38,-0.75,-0.88,-0.43,-0.03,-1.19,-1.12,-0.92,-1.27,-0.99,-1.11
Nc1nc2ccc(OC(F)(F)F)cc2s1 [Riluzole],12.6 ± 0.14,–,-0.49,0.43,-0.8,-0.43,0.41,0.35,-0.84,-1.39,-0.42,-0.55,-0.57,0.67,-0.82,-0.13,0.8
CC1(C)S[C@@H]2[C@H](NC(=O)[C@H](N)c3ccccc3)C(=O)N2[C@H]1C(=O)O [Ampicillin sodium],12.3 ± 0.15,0.8,-0.4,0.09,–,-0.9,0.12,-0.28,-0.71,0.1,–,-0.73,-0.42,-0.99,-0.12,-0.14,-0.67
Clc1ccc(C(Cn2ccnc2)OCc2csc3c(Cl)cccc23)c(Cl)c1 (configuration not stated) [Sertaconazole nitrate],12.5 ± 0.29,-8.82,-9.36,1.38,–,36.6,1.93,-3.39,0.2,14.5,-2.33,–,11.1,28.5,3.4,2.6,28.5
COc1ccc2[nH]c([S@@+]([O-])Cc3ncc(C)c(OC)c3C)nc2c1 [NEXIUM (esomeprazole magnesium)],12.5 ± 0.14,–,0.2,1.11,-0.8,3.24,0.11,0.3,0.8,0.68,-1.82,1.91,1.46,1.32,-0.41,–,-0.44
CC[C@@H]1/C=C(\C)C[C@H](C)C[C@H](OC)[C@H]2O[C@@](O)(C(=O)C(=O)N3CCCC[C@H]3C(=O)O[C@H](/C(C)=C/[C@@H]3CC[C@H](Cl)[C@H](OC)C3)[C@H](C)[C@@H](O)CC1=O)[C@H](C)C[C@@H]2OC [Pimecrolimus],11.6 ± 0.16,–,1.75,3.91,-1.72,1.91,-0.41,4.26,1.95,-0.6,–,4.57,1.88,2.14,0.94,4.36,2.63
COc1cc(NC(C)CCCN)c2ncccc2c1 (configuration not stated) [Primaquine Diphosphate],12.6 ± 0.24,0.58,1.17,-0.56,–,0.32,-1.15,0.09,0.98,-1.2,-0.88,–,-0.39,0.32,-1.39,-0.75,-0.49
CCOC(=O)C1=C(C)NC(C)=C(C(=O)OCC)C1c1ccccc1/C=C/C(=O)OC(C)(C)C [Lacidipine],12.5 ± 0.14,0.54,3.48,1.08,–,1.2,-2.51,1.6,1.9,-2.93,-2.61,-0.42,-0.94,1.17,-0.96,-1.16,-0.21
COc1ccc2c(c1)c(CC(=O)OCC(=O)O)c(C)n2C(=O)c1ccc(Cl)cc1 [Acemetacin],12.45 ± 0.094,-0.16,0.01,-1.06,-0.02,0.66,0.16,-0.54,0.71,0.77,0.2,–,-0.64,-0.3,0.69,–,-0.61
Oc1c(Cl)cc(Cl)c(Cl)c1Cc1c(O)c(Cl)cc(Cl)c1Cl [Hexachlorophene],12.08 ± 0.11,–,0.14,-1.4,0.01,7.09,-0.56,1.88,9.29,4.22,5.02,3.85,1.13,8.62,14,2.37,7.77
